Results on 33 compounds are retold here after publication PMC5540273 (PLoS ONE, 2017).
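Further: KINOMEscan kinase panel screen.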

The subject of this test is SgK110. The note with it: concentration: 1 μM, replicates: in singlicate; n = 1.
Take `O=C(Nc1n[nH]c2nc(-c3nccs3)c(Br)cc12)C1CCCC1` [SB-742609]: the “%Inh” value worked out at 0%. Consider `CC1=C(C(=O)Nc2cc3cn[nH]c3cc2F)C(c2ccc(C(F)(F)F)cc2)CC(=O)N1` (stereo not drawn) [GSK429286], for which the “%Inh” value came out at 0%. To `Cl.O=C(Nc1cccc(-c2nn3ncccc3c2-c2ccnc(Nc3cccnc3)n2)c1)c1c(F)cccc1F` [GSK312879] belongs 0%; to `Cc1ccc(NC(=O)Nc2cccc(Cl)c2)cc1-c1ccc(C(=O)Nc2ccncc2)cc1` [GSK1398468], 0%. As for `CC(=O)Nc1nc2cnc(Nc3cc(NC(=O)c4cccc(CCC#N)c4)ccc3C)nc2s1`, the “%Inh” value is 13%.

For `COc1cccc(NC(=O)NC2CCN(c3ccnc(Nc4ccc(F)cc4)n3)C2)c1` (stereo not drawn) [GSK1379721], the “%Inh” value is on record as 0%.

For the compound `CS(=O)(=O)c1ccc(-c2nc3n(c2-c2ccncc2)CCC3)cc1` [SKF-105942], the “%Inh” value was found to be 0%. Regarding `CCCc1ccc(S(=O)(=O)NC2CCN(c3ccnc(Nc4ccc(F)cc4)n3)C2)cc1` (stereo not drawn) [GSK1379715], the “%Inh” value amounted to 34%.

Regarding `O=S(=O)(c1ccc(-c2ccnc3[nH]ccc23)cc1)N1CCCC1` [GSK846226], the “%Inh” value is 0%. Turning to `Cc1ccc(NC(=O)Nc2cc(C(C)(C)C)nn2-c2ccccc2)cc1` [GSK1014915], the “%Inh” value was found to be 0%. As for `CN(C)CCN(C)C(=O)c1cc(-c2ccncc2)c(-c2ccc(Cl)c(O)c2)o1.Cl.Cl` [SB-710397], the “%Inh” value is 6%. As for `O=C(O)COc1ncnc2cc(-c3ccc4[nH]ncc4c3)sc12`, the “%Inh” value amounted to 0%. Take `Cc1cccc(-c2nc(C)cc(Nc3ccncc3)n2)n1` [GSK257997]: the “%Inh” value is 0%. In the case of `O=C(Nc1n[nH]c2nc(-c3nccs3)c(Br)cc12)C1CC1` [SB-742251] it was 4%; in that of `Nc1nc(-c2nccs2)c(-c2ccnc3ccccc23)s1` [GW693542], 13%. In the case of `CC(C)(C)c1ccc(C(=O)Nc2cn3cc(-c4cccnc4)ccc3n2)cc1` it was 0%; in that of `Cn1ccc2ncnc(Oc3ccc(NC(=O)Nc4ccccc4)cc3)c21`, 2%.

On to `Cl.c1ccc(-c2n[nH]cc2-c2ccnc(-c3ccc(CN4CCOCC4)cc3)c2)nc1` [GW776245], for which the “%Inh” value amounted to 0%. For the compound `COc1cc2ncn(-c3cc(OCC4CCCO4)c(C(N)=O)s3)c2cc1OC` (stereo not drawn) [GSK204607], the “%Inh” value is listed as 0%. As to `COc1ccc(C2=C(Nc3cccc(C(=O)O)c3)C(=O)NC2=O)cc1` [SB-390765], the “%Inh” value is reported as 0%. In the case of `Fc1cc(Cl)ccc1Nc1ccnc2cc(-c3ccc(CN4CCCCC4)o3)ccc12` [GW560116], the “%Inh” value is 0%. `O=c1cc(N2CCOCC2)nc2n(Cc3cccc(Cl)c3Cl)ccn12` [GSK2286295]: the “%Inh” value was determined as 0%. In the case of `O=C(Nc1ccccc1)Nc1cccc(Oc2ccc3nccn3n2)c1`, the “%Inh” value is listed as 40%. As to `Nc1ncnc2[nH]c(-c3ccccc3)nc12` [AH5015], the “%Inh” value is recorded as 0%. For `Cc1cccc(-c2nc(-c3ccc(S(C)(=O)=O)cc3)sc2-c2ccnc(NCCc3ccccc3)c2)c1`, the “%Inh” value is on record as 9%. `O=C(Nc1n[nH]c2cc(-c3cccc(F)c3F)ccc12)C1CC1` [SB-733894]: the “%Inh” value amounted to 17%. As to `CN1C(=O)C(Nc2ccc(Cl)c(C(=O)O)c2)=C(c2ccc(Cl)cc2)C1=O` [SB-404290], the “%Inh” value was found to be 0%. In the case of `Cn1cncc1-c1ccc2ncnc(Nc3ccc(OCc4ccccc4)cc3)c2c1` [GW320571] it was 0%; in that of `Cn1ccc2ncnc(Oc3cccc(C(=O)Nc4ccccc4)c3)c21`, 0%. Consider `Fc1cc(Cl)ccc1Nc1ccnc2cc(I)ccc12` [GW551191], for which the “%Inh” value is given as 4%. Consider `COc1cc2ncnc(Nc3ccc4nc(-c5ccccc5)[nH]c4c3)c2cc1OC.Cl` [GW282450], for which the “%Inh” value was 0%. In the case of `COc1cccc(-c2cc(-c3c[nH]nc3-c3ccccn3)ccn2)c1` [GW680338], the “%Inh” value is recorded as 17%.

For `COc1ccc(CNC(=O)NC2CCN(c3ccnc(Nc4cc(OC)c(OC)c(OC)c4)n3)C2)cc1` (stereo not drawn) [GSK1379748], the “%Inh” value is given as 0%.
